Results from PubChem BioAssay (NCATS).
Results filed as inconclusive are left out. Calls of active or inactive are those of the source. Unless noted, calls follow the shape of the dose curve; as a rule, active = well fitted curve in the direction sought with a large enough effect; inconclusive = small, poorly fitted or top-dose-only effect, or another doubt; inactive = no such curve, though single readings can be large; an effect the other way counts as inactive or inconclusive.

Experiments:
[1] = qHTS profiling of the MIPE4 collection as inhibitors of Plasmodium falciparum (3D7) proliferation (AID 743344; call rule not given here;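 also: scaled between DMSO vehicle wells and 0.29 µM artemisinin as full inhibition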); details: P. falciparum 3D7 in erythrocytes, SYBR Green DNA fluorescence, 72 h; at 28.5 µM unless noted
In short: (§1)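 Erythrocytes infected with P. falciparum (0.3% parasitemia, 2.5% hematocrit) incubated with compounds 72 h at 37 C, 5% CO2. Lysis with saponin/Triton buffer containing SYBR Green I, overnight at room temperature in the dark; DNA fluorescence (485/535 nm) normalised to 0.29 uM artemisinin and DMSO.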

[2] = qHTS profiling of the MIPE4 collection as inhibitors of Plasmodium falciparum (DD2) proliferation (AID 743345; call rule not given here); details: P. falciparum Dd2 in erythrocytes, SYBR Green DNA, 72 h; at 28.5 µM unless noted
In short: as §1

[3] = qHTS profiling of the MIPE4 collection as inhibitors of Plasmodium falciparum (DD2) proliferation (Rep 2) (AID 743346; call rule not given here); details: P. falciparum Dd2 in erythrocytes, SYBR Green DNA, 72 h; at 28.5 µM unless noted
In short: as §1

[4] = qHTS profiling of the MIPE4 collection as inhibitors of Plasmodium falciparum (HB3) proliferation (AID 743347; call rule not given here;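 also: plate controls were DMSO vehicle wells for no effect and artemisinin wells for full effect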); details: P. falciparum HB3 in erythrocytes, SYBR Green DNA, 72 h; at 28.5 µM unless noted
In short: as §1

[5] = High-throughput drug toxicity screening in the BPDCN cell line Gen2.2 (AID 1224824; call rule not given here;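 also: cells exposed to compounds for 48 h before reading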); details: Gen2.2 BPDCN cells; at 45.8 µM (top of the series) unless noted
In short: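 CellTiter-Glo luminescence after 48 h compound exposure of Gen2.2 cells; percent activity set with DMSO as 100% and bortezomib (9.2 uM final) as 0%. Cells seeded at 500 per well, RPMI + 10% FBS, 37 °C.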

[6] = High-throughput drug toxicity screening in the BPDCN cell line Cal-1 (AID 1224825; call rule not given here); details: Cal-1 BPDCN cell viability, qHTS; at 45.8 µM (top of the series) unless noted
In short: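 500 Cal-1 cells/well, RPMI + glutamine + 10% FBS (phenol red-free); cpd added by pin tool; 48 h, 37C, 5% CO2; CTG 15 min RT, lumi read. Normalised: DMSO 100%, bortezomib 9.2 uM 0%.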

[7] = qHTS assay for measurement of the activity of small molecule inhibitors on Zika virus induced Caspase-3 activity in human iPSC derived neural progenitor cells (hNPCs) (AID 1224857); also: nearly all actives have a fitted effect of over 65% in size; also: potency is read from the fitted curve at half-maximal effect
In short: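 hNPCs seeded 350 cells/well, cultured 16–20 h; compounds added 1 h before ZIKV (2 FFU/cell), 37 C 6 h. Caspase-Glo 3/7 luminescence after 30 min RT; % inhibition from induction scaled to uninfected (0%) and infected (100%) wells.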

[8] = qHTS assay for measurement of the activity of small molecule inhibitors on Zika virus induced Caspase-3 activity in human astrocytoma cells (AID 1224859); also: potency is read from the fitted curve at half-maximal effect
In short: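 Luminescence read-out (Caspase-Glo 3/7, 30 min RT) of caspase activity in SNB-19 cells infected 6 h with ZIKV, 2 FFU/cell, after 1 h compound pretreatment; % inhibition from induction normalised to uninfected (0%) and infected (100%) wells.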

[9] = qHTS Screen of the MIPE 4.0 Collection Against Ewings Sarcoma (RDES) (AID 1259252); also: nearly all actives have a fitted effect of over 35% in size; also: potency is read from the fitted curve at half-maximal effect
In short: (§2)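 Cells plated in serum-containing RPMI (5% FBS) and treated with compound dilutions for 48 h. Readout luminescent viability; normalization relied on vehicle (no inhibition) and media-only columns (full inhibition).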

[10] = qHTS Screen of the MIPE 4.0 Collection Against Ewings Sarcoma (TC71) (AID 1259253); also: nearly all actives have a fitted effect of over 40% in size; also: potency is read from the fitted curve at half-maximal effect
In short: as §2

[11] = qHTS Screen of the MIPE 4.0 Collection Against Ewings Sarcoma (EW8) (AID 1259255); also: nearly all actives have a fitted effect of over 35% in size; also: potency is read from the fitted curve at half-maximal effect;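 as to viability: 100% = DMSO-treated cells and 0% = medium-only wells without cells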
In short: as §2

[12] = qHTS assay to identify small molecule inhibitors of chordoma cells - UCH-2 (AID 1259356); also: % is scaled to controls: 0 for no effect and ±100 for the full control effect
[13] = qHTS assay to identify small molecule inhibitors of chordoma cells - UCH-1 (AID 1259355); also: % is scaled to controls: 0 for no effect and ±100 for the full control effect; nearly all actives have a fitted effect of over 55% in size
In short: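 Seed 800 cells per well; incubate overnight at 37 C, 5% CO2. Add test compounds (15 concentrations), then the auranofin–topoisomerase-agent combination. Incubate 48hr, add CellTiter-Glo, wait 30min, read luminescence.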

[14] = qHTS profiling for inhibitors of Plasmodium falciparum (HB3) proliferation (AID 743324); details: Plasmodium falciparum HB3 blood-stage proliferation; at 28.7 µM (top of the series) unless noted;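 also: 100% = DMSO vehicle wells and 0% = artemisinin-treated control wells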
In short: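 P. falciparum HB3 grown in erythrocytes (0.3% parasitemia, 2.5% hematocrit final) with compound for 72 h at 37 C, 5% CO2. Parasite DNA detected by SYBR Green after saponin/triton lysis overnight; normalized to 0.29 uM artemisinin and DMSO.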

[15] = qHTS Screen of the MIPE 4.0 Collection Against Ewings Sarcoma (TC32) (AID 1259256); also: potency is read from the fitted curve at half-maximal effect; nearly all actives have a fitted effect of over 45% in size
In short: as §2

SMILES | parasite growth, % of DMSO control [1] | parasite growth remaining, % of DMSO control (lower = more inhibition) [2] | parasite growth, % of control (lower = inhibition) [3] | growth, % of control [4] | cell viability, % of control (lower = more cytotoxic) [5] | viability (% of control) [6] | Potency [7] | Potency [8] | Potency [9] | Potency [10] | Potency [11] | outcome [12] | outcome [13] | remaining proliferation (% of control), lower = more inhibition [14] | Potency [15]
COc1c(C)c2c(c(O)c1CC=C(C)CCC(=O)O)C(=O)OC2 | 15.7% | 17.9% | 13.7% | 7.33% | 94.4% | 16.3% | inactive | inactive | 3.72 µM (active) | 2.35 µM (active) | 1.48 µM (active) | – | – | – | –
NCC1CCC(C(=O)O)CC1 (stereo not drawn) | 428% | 105% | 104% | 159% | 110% | 115% | inactive | inactive | inactive | 9.35 µM (active) | inactive | inactive | – | – | –
CC(=O)OCC(=O)[C@@]1(O)CC[C@H]2[C@@H]3CCC4=CC(=O)C=C[C@]4(C)[C@@H]3[C@@H](O)C[C@@]21C | 77.8% | 102% | 81.3% | 80.7% | 165% | 58.1% | inactive | inactive | inactive | 9.35 µM (active) | inactive | – | – | – | –
OC1CCC(Nc2ncc3nc(Nc4c(F)cc(F)cc4F)n([C@@H]4CCOC4)c3n2)CC1 (stereo partly drawn) | 38.4% | 84.7% | 59.6% | – | 62.2% | 13.2% | inactive | inactive | 18.7 µM (active) | 10.5 µM (active) | 9.35 µM (active) | – | – | – | –
Cc1cc(NC(=O)Nc2ccc(N(C)C)cc2)c2cc(F)cc(F)c2n1 | 9.65% | 46% | 10.9% | 10.1% | 149% | 112% | inactive | inactive | inactive | inactive | 26.4 µM (active) | – | – | – | –
CCCC1OC2C[C@@H]3[C@H]4CCC5=CC(=O)C=C[C@]5(C)[C@H]4C(O)C[C@]3(C)[C@]2(C(=O)CO)O1 (stereo partly drawn) | 11.7% | 20.2% | 15.8% | 5.33% | 12.2% | 11.8% | inactive | inactive | inactive | 13.2 µM (active) | 18.7 µM (active) | – | – | – | –
COc1cc(F)c(C(C)C)cc1-c1ccc(C(F)(F)F)cc1CN1C(=O)O[C@H](c2cc(C(F)(F)F)cc(C(F)(F)F)c2)[C@@H]1C | 6.82% | 9.07% | 31.9% | 9.46% | 115% | 33.1% | inactive | inactive | inactive | 16.6 µM (active) | inactive | – | – | – | –
Oc1cc(O)cc(C=Cc2ccc(O)c(O)c2)c1 | 39.8% | 76.7% | 32.1% | 50.9% | 3.35% | 3.72% | 23.5 µM (active) | 4.18 µM (active) | 20.9 µM (active) | 18.7 µM (active) | 18.7 µM (active) | – | – | – | –
CC(C)CN(C[C@@H](O)[C@H](Cc1ccccc1)NC(=O)O[C@H]1CO[C@H]2OCC[C@H]21)S(=O)(=O)c1ccc(N)cc1 | 42.7% | 19.4% | 101% | 8.15% | 118% | 117% | inactive | inactive | 2.09 µM (active) | 3.72 µM (active) | 1.32 µM (active) | inactive | inactive | – | –
CC(C)C[C@@H](N)[C@H](O)C(=O)N[C@H](C(=O)N[C@H](C(=O)N[C@@H](CC(=O)O)C(=O)O)C(C)C)C(C)C | 102% | 99.5% | 127% | 107% | 128% | 104% | inactive | inactive | 20.9 µM (active) | 18.7 µM (active) | inactive | – | – | – | –
O=C(O)CCNc1cc(N2CCc3ccccc3CC2)nc(-c2ccccn2)n1 | 19.7% | 48.3% | 20.6% | 5.23% | 158% | 91.6% | inactive | inactive | 26.4 µM (active) | 26.4 µM (active) | inactive | – | – | – | –
CCC(=C(CC)c1ccc(O)cc1)c1ccc(O)cc1 | 57.2% | 96.4% | 84.8% | 90.8% | 111% | 25.3% | inactive | inactive | 23.5 µM (active) | 26.4 µM (active) | 26.4 µM (active) | – | – | – | –
CC(C)C[C@@H](C(=O)N[C@H](C(=O)OC1CCCC1)c1ccccc1)[C@H](O)C(=O)NO | 15.1% | 21.7% | 29% | 7.8% | 6.81% | 8.67% | inactive | inactive | 26.4 µM (active) | 18.7 µM (active) | 18.7 µM (active) | – | – | 11% | –
COc1ccc(-c2nc3ccc(C4=NNC(=O)CC4C)cc3[nH]2)cc1 (stereo not drawn) | – | – | – | – | 263% | 107% | inactive | inactive | inactive | inactive | inactive | inactive | – | – | –
CCN1C[C@H](C)n2c(c(O)c3c(=O)n(Cc4ccc(F)c(Cl)c4)nc(C(=O)NC)c32)C1=O | – | – | – | – | 108% | 113% | inactive | inactive | inactive | inactive | inactive | – | – | – | –
C[C@@H]1[C@H](O)[C@@H](C)C=CC=CC=CC=CC=CC=CC=C[C@H](O[C@@H]2O[C@H](C)[C@H](O)[C@H](N)[C@@H]2O)C[C@@H]2O[C@](O)(C[C@@H](O)C[C@@H](O)[C@H](O)CC[C@@H](O)C[C@@H](O)CC(=O)O[C@H]1C)C[C@H](O)[C@@H]2C(=O)O | 16.7% | 9.78% | 7.41% | 29.7% | 485% | 4.45% | inactive | inactive | 0.105 µM (active) | 0.372 µM (active) | 1.18 µM (active) | – | – | – | 0.743 µM (active)
